Here are results for 101 molecules from PubChem BioAssay AID434973 (Sanford-Burnham Center for Chemical Genomics, 2010).

The campaign covered roughly 330,000 compounds. About 4,900 (1.5%) were called active. For the sample, actives were picked, then their nearest neighbours and some compounds at random. Values without a mark were called inactive.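 How the source made its calls: active means inhibition above about 50% at the single test dose (limit read from the data); inactive means the rest.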

This assay has as its target Sentrin-specific protease 7 (Homo sapiens) (UniProt Q9BQF6). Kind of assay: blockers of human SENP7 peptidase activity – biochemical, luminescence, uHTS, primary screen (AID 434973).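 Further: plate controls were DMSO with enzyme for no effect and no enzyme buffer wells for full effect.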 Conditions: recombinant SENP7, Z-RLRGG-aminoluciferin luminescence, 40 min; at 5 µM; stronger effect = higher value.
With `COc1ccc(C(=O)NC2CCN(C(=O)Nc3ccc(F)cc3)CC2)cc1`, the inhibition is -1.37%.
As for `Cc1cc(Nc2ccc(Br)cc2)nc2ccccc12`, the inhibition was 0.988%.
To `O=C(c1cnn(-c2ccc(Cl)cc2)c1)c1ccccc1O` belongs 93.1% (active).
To `O=C(Cc1csc(Nc2nc(=S)[nH]c3ccccc23)n1)NCCCN1CCN(c2cccc(Cl)c2)CC1` belongs 6.52%; to `Cc1cccc(NC(=O)c2cc(N3C(=O)CCC3=O)ccc2Cl)n1`, 6.63%; to `O=C(Nc1nnc(Cc2ccccc2)s1)c1cnccn1`, 3.97%.
To `Cc1ccc(Nc2nnc(SC(C)C(=O)NC3CC3)s2)cc1` (stereo unspecified) belongs 7.35%; to `O=C(CN1C(=O)NC2(CCCCC2)C1=O)N1CCN(C(=O)c2cccs2)CC1`, -1.61%; to `O=C(Nc1ccc(F)cc1)c1cc2c(s1)CCCC2`, 87% (active).
Turning to `O=C(O)c1ccc(N/N=C/c2ccc3ncccc3c2)cc1`, the inhibition is 99.3% (active).
On to `CC(NC(=O)COC(=O)c1ccc2ccccc2n1)c1ccccc1` (stereo unspecified), for which the inhibition is -1.7%.
For `O=C1Nc2cc(C(=O)N3CCN(c4ccc(F)cc4)CC3)ccc2NC1CSCc1cccc(F)c1` (stereo unspecified), the inhibition was 8.91%.
In the case of `O=C(NCCc1cccc(F)c1)C1CCCN(c2nc3ccccc3s2)C1` (stereo unspecified), the inhibition is 7.46%.
`COc1ccc(/C=N/NC(=O)c2cc(-c3cccc(C)c3)nc3ccccc23)cc1O`: the inhibition is 7.7%.
To `O=c1[nH]c(CN2CCOCC2)nc2cc(Cl)ccc12` belongs 10.2%; to `Cc1ccnc(-n2sc3ccccc3c2=O)n1`, -5.5%; to `Cn1nc(-c2ccccc2)c(CSc2cccc(Cl)c2)c1Cl`, 2.83%.
Then `CCCOc1ccc(C(=O)NCCc2ccccc2)cc1`, with 78.1% (active); and `Cn1c(CCN2CCCCCC2)nc2cc(NC(=O)Nc3ccccc3)ccc21`, with 10%.
In the case of `CC1C(=O)N(Cc2ccccc2)c2ccccc2N1C(=O)c1ccccc1` (stereo unspecified), the inhibition is -2.81%.
To `CCOC(=O)c1cc(S(=O)(=O)NCCc2ccc(OC)c(OC)c2)cn1C` belongs 7.17%; to `O=C(OCc1ccc(Br)cc1)c1cccc(-c2nnc(-c3ccccc3)o2)c1`, 23.5%; to `CCN(CC(=O)Nc1ccc(NC(C)=O)cc1)C(=O)CSC(=S)N1CCCC1`, -7.39%.
For the molecule `CCOCCCNC(=S)N1CCC(NC(=O)C2CCCCC2)CC1`, the inhibition is -2.06%.
With `Cc1ccc(OCc2nc3ccccc3n2C)cc1`, the inhibition was 59.7% (active).
In the case of `COc1cc(NC(=O)c2cccs2)ccc1NC(=O)c1ccccc1Cl`, the inhibition is -1.86%.
In the case of `O=C(Nc1cccnc1Cl)c1cc(-c2cccc(Cl)c2)on1`, the inhibition was -0.404%.
To `CC(Oc1ccc(F)cc1F)C(=O)/C=C/N(C)C` (stereo unspecified) belongs 11.5%.
Then `Cc1ccnc(NC(=O)CNC(=O)c2ccccc2)c1`, with -1.59%; and `COc1ccccc1-c1nnc(NC(=O)c2ccc3ncsc3c2)o1`, with 4.87%.
Consider `CCOC(=O)N1CCC(NC(=O)CN2C(=O)COc3ccc(C(C)(C)C)cc32)CC1`, for which the inhibition was -10.5%.
Turning to `COC(=O)c1ccc(/C=C/c2c(-c3ccc(OC)cc3)sc3ccccc23)cc1`, the inhibition was 3.42%.
To `O=C(CCNS(=O)(=O)c1cccs1)N1CCN(c2ccc(F)cc2)CC1` belongs -1.51%; to `CC(C)(C)c1cc[n+](-c2[nH]c(=O)sc2/C=N/N=C(\[O-])c2ccccc2)cc1`, 1.22%; to `CCN(CC(=O)NCC(=O)Nc1cccc(C)c1C)Cc1ccccc1`, 1.52%.
To `O=C(CN1CCOCC1)N1CCCc2c1c(=O)oc1ccc(OCc3ccccc3)cc21` belongs 4.73%; to `C/C(=N\NC(=S)Nc1ccc(C)cc1)c1cc2ccccc2o1`, -0.14%.
Then `Cc1nc2ccccc2nc1N/N=C/c1ccc(O)cc1O`, with 7.72%; and `O=C(CCN1CCCCC1)N=Nc1c(O)[nH]c2ccccc12`, with -5.94%; and `Cc1ccccc1C(=O)Nc1ccc(N2CCCCCC2)cc1`, with 60.8% (active).
Regarding `Cc1nc2ccccc2c(-c2ccccc2)c1C(=O)c1ccccc1`, the inhibition is -0.427%.
To `Cc1ccc(/C=N/NC(=O)c2cc3ccccc3cc2O)o1` belongs 19%.
To `CCOc1ccc(C(O)Cc2nc3ccccc3n2C)cc1` (stereo unspecified) belongs 3.12%; to `O=C(CN1C(=O)NC2(CCCC2)C1=O)NCC1CCCO1` (stereo unspecified), 4.93%.
As to `CCc1ccc(Oc2coc3cc(O)ccc3c2=O)cc1`, the inhibition was -2.69%.
To `CCc1noc(C)c1C(=O)Nc1nc(-c2ccccc2)cs1` belongs 0.582%; to `COc1ccccc1CN(C)C(=O)c1cc2ccccc2o1`, 6.76%; to `CCOc1ccc(C(=O)NCC(=O)N2CCCCCCC2)cc1OCC`, 6.97%.
As for `Cc1nc(NC(=O)c2ccc3c(c2)OCCO3)ccc1Br`, the inhibition is 87.2% (active).
Then `COc1ccc(S(=O)(=O)N2CCOC2CNC(=O)C(=O)NCc2ccc(F)cc2)cc1` (stereo unspecified), with 2.2%; and `CCCCCc1ccc(-c2cn(Cc3ccc4ccccc4c3)nn2)cc1`, with -7.9%.
Then `Cc1cccc(C(=O)OCC(=O)Nc2ccc(F)cc2)c1`, with -5.6%; and `Cc1cccc(-n2c(C)cc(/C=N\NC(=O)c3cccs3)c2C)c1`, with -3.16%; and `Cc1noc(C)c1S(=O)(=O)N(C)C[C@H]1Oc2ccc(NC(=O)C3CC3)cc2C(=O)N([C@H](C)CO)C[C@@H]1C`, with -0.149%.
In the case of `CN(C)S(=O)(=O)c1cc(C(=O)Nc2ccn(C)n2)c(Cl)cc1Cl`, the inhibition was -0.713%.
Then `CCSc1nnc(NC(=O)c2ccc(C)cc2)s1`, with 52.7% (active); and `O=C(OCc1ccc([N+](=O)[O-])cc1)C1CC(=O)N(Cc2ccccc2Cl)C1` (stereo unspecified), with 2.69%.
To `CCCCSc1nnc(-c2ccc(C)cc2)o1` belongs 58.9% (active); to `O=C(Nc1ccc(Cl)cc1)c1ccsn1`, 51% (active); to `CS(=O)(=O)Nc1cccc(C2=NN(C(=O)c3cccc(F)c3)C(c3cccs3)C2)c1` (stereo unspecified), 6.94%.
Regarding `CCc1cc(C(=O)Nc2nnc(C3CC3)s2)sc1C`, the inhibition was -5.93%.
Then `O=C(O)c1cc2ccccc2c(=O)s1`, with -3.56%; and `COc1ccccc1N1CC(O)=C(c2nc3ccccc3s2)C1=N`, with -12.5%; and `CCN(CC)S(=O)(=O)c1ccc(C(=O)N2CCN(C3=NS(=O)(=O)c4ccccc43)CC2)cc1`, with 0.565%.
Then `O=C(N/N=C/c1ccc([N+](=O)[O-])cc1)C(=O)N1CCCC1`, with -3.45%; and `Clc1ccc(Nc2nc(-c3cccs3)cs2)nc1`, with 11%; and `O=C(COC(=O)c1ccncc1)Nc1ccc2c(c1)OCO2`, with -10.3%.
Regarding `O=C(/C=C/c1ccc2c(c1)OCCO2)c1ccc(O)cc1`, the inhibition is 68.4% (active).
To `Cn1c(COc2ccc(Cl)cc2)nc2ccccc2c1=O` belongs -3.98%; to `Nc1nonc1-n1nnc(C(=O)N/N=C/c2ccc(Cl)cc2)c1-c1ccc2c(c1)OCO2`, -3.14%.
Consider `COc1ccc(-c2sc3ccccc3c2-c2ccc(OCCN3CCOCC3)cc2)cc1`, for which the inhibition is -12.1%.
Turning to `CC[N+]1(CC)CC2=Cc3ccccc3CC2C1` (stereo unspecified), the inhibition is 5.4%.
To `O=C(NCc1cccnc1)C(=O)Nc1nc(-c2ccccc2)cs1` belongs 3.71%; to `C=CCN(C(=O)Nc1ccc2c(c1)nc(C)n2C)c1ccccc1`, 5.72%; to `CC(C)n1cnc2c(NCc3ccccc3)cc(OCC3CCN(C)CC3)cc21`, 52.7% (active).
Regarding `Fc1ccccc1/C=N/Nc1cc(N2CCCCC2)ncn1`, the inhibition was 69.8% (active).
Take `Cn1cccc1C(=O)OCC(=O)c1ccc(Br)s1`: the inhibition was 82.4% (active).
Turning to `S=C(Nc1ccc2c(c1)OCO2)N1CCCC1`, the inhibition is -4.52%.
To `COc1cccc(C(=O)Nc2nc3ccc(S(C)(=O)=O)cc3s2)c1` belongs 91.1% (active).
In the case of `Brc1ccc(-c2nnc(-c3ccccc3)o2)o1`, the inhibition was 57.6% (active).
Then `Cc1cc(=O)[nH]c(N/N=C/c2ccc3c(c2)OCCO3)n1`, with 6.15%; and `CC(C)c1ccc(S(=O)(=O)N2CCC3(CC2)OCCO3)cc1`, with 3.85%.
Then `O=C(O[C@H]1[C@H](Cc2ccccc2)NS(=O)(=O)[C@H]2C[C@@H]3C=C[C@]12O3)c1ccc([N+](=O)[O-])cc1`, with 7.73%; and `O=[N+]([O-])c1ccc2nc(-c3ccccn3)[nH]c2c1`, with 70.4% (active); and `O=C(NCCC(=O)N1O[C@@H]2C=C[C@H]1C2)OCC1c2ccccc2-c2ccccc21`, with 3.86%.
Consider `COc1ccc(SC[C@H](Cc2ccccc2)N2CCN(CCc3ccccc3)CCC2=O)cc1`, for which the inhibition was -3.68%.
To `CCCCN1Cc2c(nc3cc(-c4ccccc4)[nH]n3c2=O)C1=O` belongs -4.67%; to `Cc1ccc(NC(=O)c2cccc(S(=O)(=O)N3CCCc4ccccc43)c2)nc1`, 5.31%.
As to `Cc1cccc(NC(=O)Nc2ccc3c(c2)OCO3)n1`, the inhibition is 17%.
On to `Cc1ccn2cc(-c3nonc3C)cc2c1`, for which the inhibition was 4.32%.
Then `CSc1ccc(/C=N/NC(=O)c2cccc(Cl)c2)cc1`, with 96% (active).
Then `O=C1c2ccccc2C(=O)N1Cc1cc(-c2ccccc2Cl)no1`, with -0.976%.
With `Cc1nc2nc(CSc3nc4ccccc4s3)cc(=O)n2[nH]1`, the inhibition is -13.3%.
To `Cc1ccc2[nH]cc(CCNC(=O)C3CCCCC3)c2c1` belongs 5.37%; to `Clc1ccc(C2=CSC3=Nc4cccc5cccc(c45)N23)cc1`, 51.9% (active); to `CCC(C)C(NC(=O)C1CCC(=O)N1C(=O)OCc1ccccc1)C(=O)NC(C(=O)N1CCCC1C(N)=O)C(C)CC` (stereo unspecified), -7.38%.
Regarding `Nc1nonc1-c1noc(-c2ccc(Br)o2)n1`, the inhibition is 9.66%.
Then `CC(C)(C)c1ccc(C(=O)NCc2ccco2)cc1`, with -16.4%; and `COc1ccc(OC)c2[nH]c(=O)c(CCNC(=O)C(=O)c3c[nH]c4ccccc34)cc12`, with 4.26%.
To `COC(=O)c1sccc1NS(=O)(=O)c1ccc(F)cc1F` belongs 6.45%.
Then `Cc1cccc(/C(N)=N/OC(=O)c2ccccc2Cl)c1`, with 98.2% (active).
